The values below come from PubChem BioAssay (NCATS).

One assay has as its system TAB165. As to the kind of experiment: qHTS profiling for inhibitors of Plasmodium falciparum proliferation (AID 504749). The note with it: P. falciparum in erythrocytes, SYBR Green DNA, 72 h; series mostly up to 28.7 µM. A digest of the protocol: (§1)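 In a 72 h erythrocytic culture (37 C, humidified, 5% CO2) at 2.5% hematocrit and 0.3% starting parasitemia, compounds were tested; SYBR Green I in detergent lysis buffer stained parasite DNA overnight.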

The next assay concerns W2. Described as above. The note with it: P. falciparum in erythrocytes, SYBR Green DNA, 72 h; series mostly up to 28.7 µM. A digest of the protocol:
as §1

For another assay, the system named is CRL-7250. As to the kind of experiment: Cytotoxic Profiling of Annotated Libraries Using Quantitative High-Throughput Screening (AID 1296008). For max response: % is set by controls: 0 for no effect and ±100 for the full control effect. The settings on record: Five cell lines viability, CellTiter-Glo ATP luminescence, 48-72 h; max response: hits give low values. A digest of the protocol: (§2)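 Cytotoxicity was measured as CellTiter-Glo ATP luminescence, read after 10 min at room temperature. Compound treatment of the cells lasted 48 or 72 hr at 37 degrees Celsius in a qHTS format.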
(In general: In ATP-based viability assays light output follows the ATP content of the culture.)

The subject of a further assay is HEK293. Described as above. The note with it: Five cell lines viability, CellTiter-Glo ATP luminescence, 48-72 h; max response: hits give low values. A digest of the protocol: as §2
The test system of assay [1] is HaCat. The assay is described as above. The note with it: Five cell lines viability, CellTiter-Glo ATP luminescence, 48-72 h; max response: hits give low values. A digest of the protocol: as §2
Another assay has as its system NIH3T3. Described as above. The note with it: Five cell lines viability, CellTiter-Glo ATP luminescence, 48-72 h; max response: hits give low values. A digest of the protocol: as §2
The next assay deals with MCC-13. As to the kind of experiment: qHTS assay to identify novel small-molecules to repurpose for Merkel cell carcinoma treatment (AID 1296009). For activity change, negative = cytotoxicity: % is set by controls: 0 for no effect and ±100 for the full control effect. The note with it: MCC and control cell lines, CellTiter-Glo viability, 72 h; series mostly up to 46 µM. An outline of the steps: (§3)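 Cell viability measured by CellTiter-Glo following 72 hr compound treatment at 37 degree celsius, with NPC and MIPE libraries tested in 8- and 11-point concentration series.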

The subject of assay [2] is HACAT. The assay is described as above. The settings on record: MCC and control cell lines, CellTiter-Glo viability, 72 h; at 44.8 µM (top of the series) unless noted. An outline of the steps: as §3
A further assay deals with HEK293T. The description is as above. The note with it: MCC and control cell lines, CellTiter-Glo viability, 72 h; at 44.8 µM (top of the series) unless noted. An outline of the steps: as §3
The test system of another assay is KB-3-1. As to the kind of experiment: Cytotoxic Profiling of Annotated Libraries Using Quantitative High-Throughput Screening (AID 1296008). For max response: % is set by controls: 0 for no effect and ±100 for the full control effect. The note with it: Five cell lines viability, CellTiter-Glo ATP luminescence, 48-72 h; max response: hits give low values. An outline of the steps: as §2

The structures appear in SMILES notation. “And” between values parts separate entries of the source, which are not always exact repeats. Identical values can stand only once. Records with an inconclusive call do not appear. Values without a mark were called inactive. The source made the active and inactive calls. Calls come from the whole dose curve; as a rule, active = well fitted inhibition curve with a large enough effect; inconclusive = small, poorly fitted or top-dose-only effect; inactive = flat fitted curve, though single readings scatter.
Note: nearly all actives have a fitted effect of over 60% in size.
Potency is the fitted concentration of half-maximal effect.

Consider `Cc1ccc(C(=O)c2ccc(CC(=O)O)n2C)cc1`, for which the Potency result in the assay with TAB165, in the assay with W2 and with MCC-13 was “inactive” each time. Besides, the max response was -1.54% in the assay on CRL-7250, -2.23% in the assay with HEK293, 2.78% in the assay on HaCat [1] and 0.61% in the assay with NIH3T3.
In the case of `C#CC1(O)CC[C@H]2[C@@H]3CCC4=CCCC[C@@H]4[C@H]3CC[C@@]21C` (stereo partly specified), the max response in the assay on CRL-7250 was -8.11%; in the assay on NIH3T3, -0.384%. The result in the assay with HEK293, with HaCat [1], in the assay on HACAT [2] and in the assay on HEK293T was inactive.
Turning to `CCCCCCCCCCCC(=O)[O][Sn]([CH2]CCC)([CH2]CCC)[O]C(=O)CCCCCCCCCCC`, the Potency result in the assay on TAB165, in the assay with W2 and in the assay with MCC-13 was “inactive” in each case. The max response in the assay on CRL-7250 was -26.6%; with HEK293, -9.3%; in the assay on NIH3T3, 4.84%. The call in the assay on HaCat [1] and in the assay on HACAT [2] was inactive.
`CCCCCCCCCCCCOCCO`: the max response with CRL-7250 is -9.14%; with HEK293, -2.23%; in the assay on HaCat [1], -12.4%; with NIH3T3, 1.59%. In addition, the Potency result in the assay with MCC-13 is “inactive”.
As for `Nc1ccc(O)c([N+](=O)[O-])c1`, the max response with CRL-7250 was 4.51%; in the assay on HEK293, -8.71%. In addition, the outcome with HaCat [1] was inactive. Also, the outcome with HACAT [2] was “inactive [at 92 µM]”. Moreover, the Potency entry in the assay on MCC-13 was “inactive”.
For `CCC1C(=O)OCC1Cc1cncn1C` (stereo unspecified), the Potency entry with TAB165, in the assay with W2 and in the assay on MCC-13 was “inactive” throughout. For the same molecule, the outcome in the assay on CRL-7250 was inactive. Moreover, the max response with HEK293 is 0.743%; in the assay with HaCat [1], 0.604%; in the assay on NIH3T3 it was -5.1%.
For the molecule `O=C(O)Cc1cccc(-c2cc(CCCCCCc3ccc(O[C@H]4O[C@H](CO)[C@@H](O)[C@H](O)[C@@H]4O)c(-c4cccc(CC(=O)O)c4)c3)ccc2O[C@H]2O[C@H](CO)[C@@H](O)[C@H](O)[C@@H]2O)c1`, the max response in the assay with HEK293 is 1.99%; in the assay with HaCat [1] it was -11.5%; with NIH3T3 it was 2.37%. Further, the molecule was classed as inactive in the assay with KB-3-1. Also, the activity change, negative = cytotoxicity in the assay on MCC-13 is 9.04% [at 0.597 µM].
As to `COc1cc(NC(C)CCCN)c2ncccc2c1` (stereo unspecified), the results for the max response in the assay on CRL-7250 and with KB-3-1 were 4.62% and 20.7%, respectively. Further, the molecule was classed as inactive with HaCat [1], with NIH3T3 and with HACAT [2]. In addition, the Potency in the assay with MCC-13 is 16.8 µM (active).
Regarding `CCCCCCCCCCCCCCCCCC(=O)O`, the Potency entry with TAB165, in the assay on W2 and with MCC-13 was “inactive” each time. Also, the molecule was classed as inactive in the assay with HEK293, with HaCat [1], in the assay with HACAT [2] and in the assay with HEK293T. In addition, the results for the max response with KB-3-1 and with NIH3T3 were -8.88% and -5.96%, respectively.
For the molecule `CCCOC(=O)c1ccc(O)cc1`, the Potency result in the assay with TAB165, in the assay with W2 and with MCC-13 was “inactive” each time. Further, the max response in the assay on CRL-7250 was 4.61%; with HEK293, -6.34%; in the assay with NIH3T3, 3.51%.
As for `COC(=O)c1nc(Cl)c(Cl)nc1N`, the Potency with CRL-7250 was 5.31 µM (active); with HEK293 it was 0.841 µM (active); in the assay with NIH3T3, 10.6 µM (active); in the assay on MCC-13, 0.944 µM (active).
As to `COc1ccc(/C=C/C(=O)Nc2ccccc2C(=O)O)cc1OC`, the Potency result in the assay with TAB165 was “inactive”. Further, the max response with CRL-7250 was 2.22%; in the assay with HEK293, 0.531%; in the assay with NIH3T3 it was -8.92%.
In the case of `COc1ccc(-c2cc(=S)ss2)cc1`, the Potency result with W2 and in the assay with MCC-13 was “inactive” each time. Further, the max response is -2.86% with CRL-7250 and 24% in the assay on KB-3-1. Also, the result in the assay on HaCat [1], in the assay with NIH3T3 and in the assay on HACAT [2] was inactive.
In the case of `Fc1ccc2[nH]c(CN3CCN(c4ccccn4)CC3)cc2c1`, the figures for the max response in the assay with CRL-7250, in the assay on KB-3-1 and with NIH3T3 were -22.3%, -22.6% and -28.5%, respectively.
For the molecule `NS(=O)(=O)c1ccc(-n2nc(C(F)(F)F)cc2-c2ccc(Cl)cc2)cc1`, the outcome with HaCat [1] and in the assay on HACAT [2] was inactive. For the same molecule, the figures for the max response in the assay with KB-3-1 and in the assay with NIH3T3 were -3.63% and -15.5%, respectively.
On to `COc1cc(CNC(=O)CCCC/C=C/C(C)C)ccc1O`, for which the Potency entry in the assay on TAB165 and in the assay with W2 was “inactive” in each case. In addition, the max response was 3.92% in the assay on CRL-7250, -1.55% with HEK293 and -2.4% in the assay on NIH3T3.
`Cc1c(C(=O)O)c(O)cc2c1C(=O)c1c(O)c([C@@H]3O[C@H](CO)[C@@H](O)[C@H](O)[C@H]3O)c(O)c(O)c1C2=O`: the max response in the assay with HEK293 is -35.5%; with KB-3-1, -19.3%; in the assay on NIH3T3, -21.1%. Further, in the assay with MCC-13, the Potency result is “inactive”.
With `c1ccc(CCNc2nc(-c3ccccc3)cs2)cc1`, in the assay on HEK293, the Potency was 11.9 µM (active). The molecule was classed as inactive with HaCat [1] and with HACAT [2]. The max response was -17.2% in the assay with KB-3-1 and -13.6% in the assay on NIH3T3. For the same molecule, the Potency result in the assay with MCC-13 was “inactive”.
As for `CNC(=O)c1c(I)c(NC(=O)CCCCC(=O)Nc2c(I)c(C(=O)O)c(I)c(C(=O)NC)c2I)c(I)c(C(=O)O)c1I`, the max response was -5.95% in the assay on CRL-7250, -10.9% in the assay on HEK293 and -3.88% in the assay with NIH3T3. The Potency result in the assay on MCC-13 was “inactive”.
Take `O=Cc1ccc(O)c(O)c1O`: the Potency in the assay with HEK293 was 26.6 µM (active). In addition, the call with HaCat [1] and in the assay on HACAT [2] was inactive. Further, in the assay on MCC-13, the Potency result was “inactive”.
For `CCCCC1C(=O)N(c2ccccc2)N(c2ccc(O)cc2)C1=O` (stereo unspecified), the Potency with HEK293 is 4.73 µM (active); in the assay with NIH3T3, 15 µM (active); in the assay on MCC-13, 9.44 µM (active). In addition, the max response in the assay with KB-3-1 was -9.78%.
For `CCCC(=O)OC[C@@H](OC(=O)CCC)[C@@H](OC(=O)CCC)[C@H](Cn1c2nc(=O)[nH]c(=O)c-2nc2cc(C)c(C)cc21)OC(=O)CCC`, the call in the assay on CRL-7250 and with NIH3T3 was inactive. The max response is 4.67% in the assay on HaCat [1] and 23.7% in the assay with KB-3-1. In the assay on MCC-13, the Potency result is “inactive”.
As to `CC(N)C(=O)OC(C)(C)Cc1ccc(Cl)cc1` (stereo unspecified), the Potency in the assay on W2 is 4.26 µM (active). Moreover, the max response with CRL-7250 is 4.4%; in the assay on NIH3T3 it was -1.5%. Besides, the molecule was called inactive in the assay on HaCat [1] and in the assay on HACAT [2]. In addition, the Potency result in the assay on MCC-13 is “inactive”.
As to `CC(C(=O)O)c1ccc(C(=O)c2ccccc2)s1` (stereo unspecified), the result in the assay on CRL-7250, with HaCat [1] and in the assay on HACAT [2] was inactive. In the assay with HEK293, the max response is 0.794%. Further, the Potency result with MCC-13 was “inactive”.
Take `CS(=O)(=O)c1ccc(-n2nc(C(F)(F)F)cc2-c2ccc(F)cc2)cc1`: the max response with HEK293 is 1.42%; in the assay with KB-3-1 it was -2.3%; with NIH3T3 it was -2.48%. For the same molecule, the molecule was called inactive with HaCat [1] and in the assay on HACAT [2].
As for `CN(C)[C@@H]1C(=O)C(C(=O)NCN2CCCC2)=C(O)[C@@]2(O)C(=O)C3=C(O)c4c(O)cccc4[C@@](C)(O)C3C[C@@H]12` (stereo partly specified), the max response in the assay with HaCat [1] was -12.7%; in the assay with KB-3-1, 3.68% and -3.42%; with NIH3T3, 1.26%. The Potency result with MCC-13 was “inactive”.
`CC(=O)O[C@H]1C[C@@]2(C)[C@@H](C[C@@H](O)[C@H]3[C@@]4(C)CC[C@@H](O)[C@@H](C)[C@@H]4CC[C@@]32C)/C1=C(\CCC=C(C)C)C(=O)O`: the molecule was called inactive in the assay on CRL-7250 and in the assay on NIH3T3. Also, the max response in the assay with HEK293 was -11.3%.
